# Source: PubChem BioAssay (NCI)
# This is part of a sample that, as a whole, favours compounds with a hit. Of some 83,000 tested, about 20% had one in any assay.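 Testing used 96-well plates and a 48-hour single-concentration exposure. Example: -40 means 40% of the starting cells died.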 A number with no mark means an inactive call. How the source made its calls: active means growth percent below 10; inactive means the rest.
# System: SN12C renal
# Test: NCI-60 one-dose screen, 48 h (100 = growth as untreated, 0 = no growth, -100 = all killed)
# Conditions: 10 µM unless noted
row,SMILES,growth [%]
1,C#Cc1nc(C(=O)NCCC(=O)Nc2ccc(NC(=O)c3ccc(/C=C/C(=O)c4nccn4C)cc3)cc2)cs1,14.4
2,CCN(CC)CCn1c2ccc(O)cc2c2sc3cc(OC)ccc3c(=O)c21,21.5
3,CC1(C)CC[C@]2(C(=O)N3CCOCC3)CC[C@]3(C)C(=CC[C@@H]4[C@@]5(C)C/C(=C/c6ccccn6)C(=O)C(C)(C)[C@@H]5CC[C@]43C)[C@@H]2C1,67.7
4,Cc1nc(-c2ccccc2O)ccc1C(=O)N=Nc1c(O)[nH]c2ccc(Br)cc12,95.1
5,O=C(CCn1c[n+](CC(=O)c2ccc(-c3ccccc3)cc2)c2ccccc21)Nc1cccc2cccnc12,53.6
6,COC(=O)c1[nH]nc2c1C1(C(=O)c3cccc4cccc1c34)C(C#N)=C(N)O2 (configuration not stated),100
7,N=c1c2cc(-c3ccccc3)oc2ncn1/N=C/c1ccc(Cl)cc1,62.6
8,Cc1ccc(-n2c(/C=C3\C(=O)Nc4ccccc43)ccc2CO)cc1,88.2
9,CC(=O)N(C)C1CCc2c(sc(NC(=O)c3ccc(C(C)(C)C)cc3)c2C(N)=O)C1 (configuration not stated),71.1
10,CC1(C)[C@@H](O)CC[C@]2(C)[C@H]3CC[C@@H]4[C@H]5[C@H](C(=O)/C=C\c6ccc([N+](=O)[O-])cc6)CC[C@]5(O)CC[C@@]4(C)[C@]3(C)CC[C@@H]12,73.5
11,Cc1ccc(NC(=O)CNc2cc(C(N)=O)cc(F)c2C)c(Cl)c1,77.1
12,COc1ccc(N2CCN(C3=C(Cl)C(=O)C(C)=C(C)C3=O)CC2)cc1,99.3
